80 sequences from the supplement of paper PMC10681739 can be followed below.

Over roughly 4,100 sequences, “arbitrary fluorescence units” has its median near 780; the highest 2% begin near 22,000. For the sample, the highest values were picked, then their nearest neighbours and some sequences at random.

The experiment has as its target T1, ETS1 (UniProt P14921).
T1 sequence: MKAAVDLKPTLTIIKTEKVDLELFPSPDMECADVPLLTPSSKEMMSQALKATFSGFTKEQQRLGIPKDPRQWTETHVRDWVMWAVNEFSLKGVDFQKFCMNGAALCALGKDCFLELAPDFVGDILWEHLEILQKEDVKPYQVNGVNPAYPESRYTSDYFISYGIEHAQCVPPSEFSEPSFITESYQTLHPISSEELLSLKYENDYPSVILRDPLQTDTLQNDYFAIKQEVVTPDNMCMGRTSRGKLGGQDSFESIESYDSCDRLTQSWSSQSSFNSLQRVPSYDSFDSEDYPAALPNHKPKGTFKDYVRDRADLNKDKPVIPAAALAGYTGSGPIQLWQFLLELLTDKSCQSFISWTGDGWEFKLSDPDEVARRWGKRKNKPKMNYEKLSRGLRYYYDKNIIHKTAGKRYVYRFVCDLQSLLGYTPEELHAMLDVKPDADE
Put plainly: ETS1 binding intensity (PBM fluorescence), ETS1 alone (arbitrary fluorescence units); higher = stronger binding. The conditions noted are these: ETS1 concentration 1 nM; RUNX1 concentration 0 nM. The protocol: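 gcPBM on 36-bp genomic-derived probes (partner site mutated) containing one ETS1 site and no RUNX1 site. Recombinant human ETS1 (1 nM) was incubated alone or with RUNX1 (25 nM) and detected by anti-ETS1 antibody fluorescence. Values are medians over 4 replicate spots (not normalised). The probes sit in constant array flanks that are not printed.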
AGTTTTCCGTCGGGCTCCCAGTGACGCCGAAGAGGT had an ETS1 binding intensity of 2580.

With GCGCAAAGCCGGAAGGAGGGGTTTGGGGCTGGGGAG, the ETS1 binding intensity came to 4130.

CCCACTTCCTGTCTGCTTCCCTCCTCCGCTCAGACC had an ETS1 binding intensity of 28400.

Regarding CTTCCTTCCCTTCCTTCTGCTCCCTCCCAGAGCCGC, the ETS1 binding intensity amounted to 852.

For the sequence TCCCTCCTCCGCTCAGACCCACTTCCTGTCTGCTTC, the ETS1 binding intensity was 8330.

Consider TAGGGGCTGAGGGTCCGGGCGGAAGTGGGGCAGGCG, for which the ETS1 binding intensity was 2500.

Consider CTGCACTTCCGGTCAGGCGGTCGGGCTGAGGGGCCC, for which the ETS1 binding intensity turned out to be 36600.

CCGGTCGGGGCTGCAGCCGCTTCCGGAGCCGCGGGC returned an ETS1 binding intensity of 3060.

Turning to ATGGATGGGGTTGCTTGCGTGAGGAAATACTTGATG, the ETS1 binding intensity is 524.

As to CCCAATTTCCTTTGCTCTGCTGTCTGCCAACCCCAA, the ETS1 binding intensity was determined as 3560.

In turn, GCAGATATCACAGACTCTCTCCTTTCCTGCTGAATA gave an ETS1 binding intensity of 546.

In turn, GCTCGCAGCCCCAAGAGGTGGCCTTCGGTTCCGGGG registered an ETS1 binding intensity of 382.

With TGACTTCCGGTCCGTAGTGGGGCCTTCGGTGGGAGT, the ETS1 binding intensity stood at 35800.

CTGCAGCGGGGATCCTTGGGGCCCTTCCGGTCGGTG: the ETS1 binding intensity was determined as 2190.

Sequence TTGTGGACGCGGATTTGGGGGCGGGTATCCGGGCCT gave an ETS1 binding intensity of 564.

As to GGTCACTTCGGCCCAGAGGCCCGCTCTTCCGCTGAG, the ETS1 binding intensity was determined as 564.

Regarding CAGGGATTCCGGCTGAGTGCGGCCCCCTCAGCCTCC, the ETS1 binding intensity was 606.

In the case of GTGGCTGTCGTTGAACTGACTCTCGGGTTTCCGCTC, the ETS1 binding intensity is 606.

Take GAGCCTGTTGCTTCCGGTTCAGAGCCCACGTGCTGG: the ETS1 binding intensity was 22200.

Sequence TGGAAGAGCCCCACGACATGTGCTTCCTGCGTGCTG showed an ETS1 binding intensity of 596.

CTAGCTGTGGACAGGAAACGAGTGGATTTTGTGATC displayed an ETS1 binding intensity of 3740.

As to CCGGGACCTCGGCTTGGGCTCACGGCCACTTCCGAC, the ETS1 binding intensity was 393.

Regarding CCGTACTTCCGCTTTACTCAGATTTTGGACCTCGGG, the ETS1 binding intensity is 30200.

Sequence CTCAGCGGCAGCAAGCCCCACCCCGGAAGTCGGCTG showed an ETS1 binding intensity of 1590.

GATGACTTCCTCAGTTCAGGGCTATGTACGGGGGAG gave an ETS1 binding intensity of 4670.

Regarding GGCCTCGCGGCGTCTCTGCTGCTTCCGCCTTCCCGG, the ETS1 binding intensity turned out to be 854.

For CCGCTTCCGGCCTTCGCCCGGCTTAGCCGCGTCGCA, the ETS1 binding intensity stood at 34700.

On to GCCCGGCTTAGCCGCGTCGCGGAAGTCCGCTCTCTG, for which the ETS1 binding intensity worked out at 397.

In turn, CCTCTGCCCAACCCCAATTTTCCCTTCCTCCGCCTT showed an ETS1 binding intensity of 543.

The sequence CTTTTTGATTTCCTCAAGCATCCCAGAAATACACAG yielded an ETS1 binding intensity of 2020.

On to GCCCACGCCGCTGGGAGGTGAGACTGAAGGAAGCAC, for which the ETS1 binding intensity is 402.

ACGGAGCTGTAGTTTAACGTTTCCGGTTAGTGGCTA yielded an ETS1 binding intensity of 9670.

As to GCCCACTTCCTGCCGTAAGAGAAATCCACTAACACA, the ETS1 binding intensity amounted to 33800.

Turning to GACGCAGCCCCAGAGCGATTCGCGTCCCGGAAGCGG, the ETS1 binding intensity amounted to 491.

In the case of CCGAGCGCACCAGCTCCCGCGCGTGGTTCCGCCGCT, the ETS1 binding intensity was determined as 324.

In turn, CCAACGAGCACTTCCGCTTCCCGAAGCTCCAGCGGC yielded an ETS1 binding intensity of 27700.

TCCAGCGCCGCTGGGCCAACGAGAGCGCTTCCGGCC displayed an ETS1 binding intensity of 1740.

As to GCGAGAGGGAGGAAGTGACTCACCAACCCCAACAAA, the ETS1 binding intensity is 2690.

TCCCAGTTTATGGGAAGGGTTGAGGGAAGTGAGGGG had an ETS1 binding intensity of 531.

With GTGACGTGGCTGTAGGTCTCATTTCCTGCACGGCCT, the ETS1 binding intensity came to 2060.

In turn, GGATCGGCCTGAGGTGTGTCTCATTTCCTGTAGGTA showed an ETS1 binding intensity of 2130.

The sequence TGTCTCATTTCCTGTAGGTAACAGGCACCAAAATAG had an ETS1 binding intensity of 26500.

Take TGCTCCACTCGGAAGTGGTGCCGAAGCTCTTCGATG: the ETS1 binding intensity is 905.

In turn, GCCACACTTCCGGCGGGGCTGCGACTGCAGAGGGGC returned an ETS1 binding intensity of 38700.

Turning to CTGCCAGAGCACACAGTTTGCACTTCCGGGGCGGGC, the ETS1 binding intensity came out at 2710.

On to CCGCCGACACACTTCCGGCGGCCACCAGAGGGTATT, for which the ETS1 binding intensity worked out at 21200.

CAAGAGCCGGAAGTCCCTTGTGCCGTAGTCCTTCCC: the ETS1 binding intensity came out at 9220.

In turn, CAGCATGAGGGTGCACACACCGCTTCCTTAGAGGTT gave an ETS1 binding intensity of 757.

Take GTGATAAGAACGACAGGCCACTTCCCAAAGATCAAA: the ETS1 binding intensity is 531.

Turning to TTTCACTTCCGGCATGTTTTTCACCTACAGGGATAT, the ETS1 binding intensity is 35500.

For AGCTTCCGAGTCTGTTGTGGAGTGGGAACAGCGACT, the ETS1 binding intensity stood at 2510.

GCCTGCGCTCTTTCCGGTAGCCAGAGCCTCGTCTAA registered an ETS1 binding intensity of 8280.

Take CGTCCCCGAAAAGCCGCGGCAGAAACTTCCGGCGGT: the ETS1 binding intensity was 3130.

CGCCGAACTTCCGGCAGTAAATTCCGTGGATTCCCG had an ETS1 binding intensity of 27100.

GCACGTGTTTCCTGGGGCTGCACCCCAGCACCACAC registered an ETS1 binding intensity of 2380.

CGTTTCCTGTGGCTGCAGCTCTCCCCACGCACACAC: the ETS1 binding intensity is 23800.

On to TGCCGCCTGCAGCACCCTCCCCATTTCCTGGCTGTA, for which the ETS1 binding intensity was 1190.

ACCCACTTCCTGTTAGAGCATCTTTGCAACCCCAGG: the ETS1 binding intensity came to 30200.

Consider TGTTGCCACTGTTAGACTAGAGAGCATCCTGTTGTT, for which the ETS1 binding intensity came out at 851.

In turn, TTTCTTCCTGTTTGCATCACCCCAAATCCACTATCA yielded an ETS1 binding intensity of 16900.

As to TACGCACACGCTTCGGGATCCTTCCGCTCCGGGTTA, the ETS1 binding intensity came to 644.

Sequence CTCCCACGCTCCCCTTCCGGCCCCGCTGCGCTGTGA displayed an ETS1 binding intensity of 3160.

The sequence CCGGGCGCCACTTCCGGTCCCCGTGGACACGTGACC showed an ETS1 binding intensity of 53800.

Sequence TTGCGCCGGACGCCACTTTCGGTCCCCGTGGACACG showed an ETS1 binding intensity of 602.

Regarding GGTCACGTGTCCACGGGGACCGGAAGTGGCGCCCGG, the ETS1 binding intensity is 14400.

Turning to TCTTGTTTCTTCCGTTACCGGAGCGCGGCCACGTGA, the ETS1 binding intensity turned out to be 2590.

For CCAGAGGGCGGAAGTGGGAGCTGCGACGGCGCTCCC, the ETS1 binding intensity stood at 7030.

ACTTTGTCAGTGTAGTTTTCACATCCTGTCCTAGCT showed an ETS1 binding intensity of 2870.

In turn, AACATCCTGTGTAAAGAGAATTGAATGTAGTTTTCT came in with an ETS1 binding intensity of 25200.

TTTCTGATTGTAGTTTCAAATTATTTCCTGTGTTGG: the ETS1 binding intensity worked out at 1770.

Consider CTCCATTATTCCGGCCAGGTGCCCTTCTGGGATAAG, for which the ETS1 binding intensity was 670.

GAGCTGCAAGTCACAAAGACCGGAAGTGCGCGTACG displayed an ETS1 binding intensity of 26000.

With TGCGCCGGAAGTGCATGAGCTGCCGATGAGGTGCTT, the ETS1 binding intensity stood at 8970.

Sequence GCGCGGACTCCGGGAAGCTGAGCGGCAAAGACCGTG gave an ETS1 binding intensity of 359.

TCACAATCGCTCACAAAGACAGGAAGTAACTGTCAG yielded an ETS1 binding intensity of 3450.

For CTCCTGCTCACAGAAGCTCACTGTTTCCTGTCTAGC, the ETS1 binding intensity was 2690.

In the case of CACTTCCTGCCCTCTTCCACTTTCAAAATCACATCA, the ETS1 binding intensity stood at 31900.

In turn, AAATCAAAACCCCAATCAGATACCACTTCCTGCCCA came in with an ETS1 binding intensity of 2350.

TACTCTAAAGCACTTCAAACCTCCACTTCCTGCCCC registered an ETS1 binding intensity of 2240.

Consider CTCCCCCAGCACATCCTCTGCCACTGCTGCCTTTCC, for which the ETS1 binding intensity was 1720.
